# Measurements as given in PubChem BioAssay (NCATS).
# Inconclusive results are not listed. Activity calls are given as the source filed them. Calls follow the shape of the full dose curve.
# Target: Peroxisome proliferator-activated receptor delta (Homo sapiens) (UniProt Q03181)
# Test: qHTS assay for small molecule agonists of peroxisome proliferator-activated receptor delta signaling (AID 588534)
# Conditions: HEK293T PPARdelta-UAS-bla, beta-lactamase ratio, 18 h; series mostly up to 76.7 µM
# Text: NIH Chemical Genomics Center [NCGC] U.S. Environmental Protection Agency [EPA] National Institutes of Environmental Health Sciences [NIEHS] National Toxicology Program [NTP] NCGC Assay Overview The Peroxisome proliferator-activated receptors (PPARs) are lipid-activated transcription factors of the nuclear receptor superfamily with three distinct subtypes namely PPAR alpha, PPAR delta (also called PPAR beta) and PPAR gamma. All these subtypes heterodimerizes with Retinoid X receptor (RXR) and have different physiological functions. […] This role of PPAR delta implicates the potential use of its ligands in the treatment of metabolic disorders.
# Compounds were screened in a titration series in 1536-well format. […] Concentration-response titration points for each compound were fitted to the Hill equation yielding concentrations of half-maximal stimulation (EC50) and maximal response (efficacy) values. qHTS protocol for PPAR-delta beta-lactamase assay in agonist mode [Step] [Parameter] [Value] [Description] 1. Reagent; 6 uL; 4000 cells/well 2. Incubation; 37 C for 5 hrs 3. Compounds; 23 nL; 0.59 nM to 92 uM 4. […] Incubation; 37 C for 18 hrs 6. Detection reagent; 1 uL of CCF4-dye 7. Incubation; RT for 2 hrs 8. Detection; Fluorescence; Envision plate reader
# Chain of Peroxisome proliferator-activated receptor delta (Homo sapiens) (Q03181 whole entry, looked up): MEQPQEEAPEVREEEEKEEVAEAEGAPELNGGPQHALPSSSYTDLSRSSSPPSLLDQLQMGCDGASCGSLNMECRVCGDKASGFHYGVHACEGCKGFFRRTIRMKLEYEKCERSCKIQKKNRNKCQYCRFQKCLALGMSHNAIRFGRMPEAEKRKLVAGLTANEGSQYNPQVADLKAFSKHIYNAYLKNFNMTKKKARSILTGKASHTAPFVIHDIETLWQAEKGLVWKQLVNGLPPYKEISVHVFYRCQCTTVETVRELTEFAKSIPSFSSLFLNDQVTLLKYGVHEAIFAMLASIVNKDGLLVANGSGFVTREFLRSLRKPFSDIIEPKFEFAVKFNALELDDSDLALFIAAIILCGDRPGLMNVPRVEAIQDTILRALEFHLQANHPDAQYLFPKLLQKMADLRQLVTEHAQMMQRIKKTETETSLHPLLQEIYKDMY
row,SMILES,outcome
1,CCCCOCC(C)OCC(C)O (stereo not given),inactive
2,c1ccc2c(c1)[nH]c1ccccc12,inactive
3,CC(Cl)(Cl)C(=O)OCCOc1cc(Cl)c(Cl)cc1Cl,inactive
4,Nc1nccs1,inactive
5,C=CCOC(=O)CC(C)C,inactive
6,CCN(CC)C(=O)C(C)Oc1cccc2ccccc12 (stereo not given),inactive
7,C/C=C1\CC2C=CC1C2 (stereo not given),inactive
8,O=Cc1ccc(Cl)cc1,inactive
9,Cc1cccc2cccnc12,inactive
10,Cc1ccc(N(C)C)cc1,inactive
11,CCCCOCCOCCOC(=O)CCCCC(=O)OCCOCCOCCCC,inactive
12,COCC(=O)O,inactive
13,[CH3][Sn]([CH3])([Cl])[Cl],inactive
14,C[Si](Cl)(Cl)[Si](C)(Cl)Cl,inactive
15,CCc1ccc(C(=O)NN(C(=O)c2cc(C)cc(C)c2)C(C)(C)C)cc1,inactive
16,CCc1cccc(C)c1N(C(=O)CS(=O)(=O)O)[C@@H](C)COC,inactive
17,CCCCCCCC(=O)OC,inactive
18,CC(C)(C)c1n[nH]c(=O)n(N)c1=O,inactive
19,CSc1ccc(Cl)cc1,inactive
20,CS(=O)(=O)c1cc(C(F)(F)F)ccc1C(=O)c1cnoc1C1CC1,inactive

row,SMILES,outcome
1,Cc1cccc2ccccc12,inactive
2,CC(=O)CC(C)C,inactive
3,CCOc1nc(C(Cl)(Cl)Cl)ns1,inactive
4,CC(O)CN(CC(C)O)CC(C)O (stereo not given),inactive
5,O=C(O)C(F)(F)C(F)(F)C(F)(F)C(F)(F)C(F)(F)C(F)(F)C(F)(F)C(F)(F)C(F)(F)F,inactive
6,CCCCC(CC)COC(C)=O (stereo not given),inactive
7,Nc1nc(CC(=O)O)cs1,inactive
8,CCCCCCc1ccc(-c2ccc(C#N)cc2)cc1,inactive
9,O=[N+]([O-])c1ccc(Cl)c([N+](=O)[O-])c1,inactive
10,Cc1c(N)cccc1[N+](=O)[O-],inactive
11,O=C(O)CCCCCCCCC(=O)O,inactive
12,C=C(C)C(=O)OCCN(C)C,inactive
13,O=C(Nc1ccccc1)c1ccccc1O,inactive
14,CCCCC(CC)COC(=O)c1ccc(C(=O)OCC(CC)CCCC)cc1 (stereo not given),inactive
15,CS/C(=N\O)C(=O)N(C)C,inactive
16,CC/C=C1/OC(=O)c2ccccc21,inactive
17,CCCC(C)CO (stereo not given),inactive
18,O=C(Cl)c1cc(Cl)cc(Cl)c1,inactive
19,OB(O)O,inactive
20,CC#N,inactive
